Experimental data taken from PubChem BioAssay (EPA / NIEHS).
Several values for one entry are separate records, joined by “and”; a condition that tells them apart may be missing. Equal values may be shown once. More than one record can exist for a structure, and the calls need not agree. Activity calls are given as the source filed them. The calls were made as follows: active = hit-call score of the fitted dose curve at least 0.9, where 1 is the maximum; inactive = score below 0.9.

Columns and labels:
[1] = ATG_E_Box_CIS: Attagene CIS-FACTORIAL HepG2 Assay for human Enhancer Box (E-box) (AID 2282936); conditions: HepG2 E-box cis-reporter transcription, actives raise or lower the signal
In short: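 Cells: HepG2 (human liver), transient MRTU transfection. Exposure 24 h. RNA → oligo(dT) RT → PCR → 6-FAM label → HpaI → CE. Activity fitted both directions relative to DMSO.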

[2] = ATG_M_61_CIS: Attagene CIS-FACTORIAL HepG2 Assay for M61 Transcription Factor (Internal Marker) (AID 2282937); conditions: HepG2 Attagene CIS-FACTORIAL M61 internal marker reporter; actives raise or lower the signal
In short: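 HepG2 cells transiently transfected with multiplexed cis-promoter reporter units reporting endogenous transcription factor activity, measured 24 h after dosing. Reporter mRNA quantified by RT-PCR and capillary electrophoresis; bidirectional fit against DMSO baseline.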

[3] = ATG_EGR_CIS: Attagene CIS-FACTORIAL HepG2 Assay for human Early Growth Response 1 (EGR1) (AID 2282938); conditions: HepG2 Attagene CIS-FACTORIAL EGR reporter mRNA; actives raise or lower the signal
In short: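 HepG2 cells transiently transfected with cis-element-driven multiplexed reporter units, dosed for 24 h. EGR1-element reporter mRNA quantified by RT-PCR, 6-FAM labelling, HpaI digestion and capillary electrophoresis; bidirectional fit versus DMSO.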

[4] = ATG_M_19_CIS: Attagene CIS-FACTORIAL HepG2 Assay for M19 Transcription Factor (Internal Marker) (AID 2282939); conditions: HepG2 Attagene CIS-FACTORIAL M19 internal marker reporter; actives raise or lower the signal
In short: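 Internal marker readout, fitted in both directions against DMSO, from HepG2 cells carrying transfected cis-element reporter constructs; RT-PCR and capillary electrophoresis of reporter mRNA after 24 h exposure.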

[5] = ATG_Ets_CIS: Attagene CIS-FACTORIAL HepG2 Assay for human Erythroblast Transformation Specific (ETS) (AID 2282941); conditions: HepG2 ETS cis-reporter transcription, actives raise or lower the signal
In short: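 After transient cis-reporter transfection, HepG2 cells receive test chemical for 24 h. Reporter mRNA levels, measured by RT-PCR and capillary electrophoresis fluorescence, are analysed bidirectionally relative to the DMSO baseline.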

[6] = target: Hepatocyte nuclear factor 3-beta (Homo sapiens) (UniProt Q9Y261); assay: ATG_FoxA2_CIS: Attagene CIS-FACTORIAL HepG2 Assay for human Forkhead box A2 (FOXA2) (AID 2282942); conditions: HepG2 cis-reporter transcription factor activity, 24 h; actives raise or lower the signal
In short: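 HepG2 transiently transfected with a multiplexed cis-promoter reporter library read endogenous FOXA2 activity. After 24 h compound exposure, reporter mRNA was quantified by RT-PCR, HpaI digestion and capillary electrophoresis. Bidirectional fit against DMSO.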

[7] = ATG_FoxO_CIS: Attagene CIS-FACTORIAL HepG2 Assay for human Forkhead box O (FoxO) (AID 2282943); conditions: HepG2 Attagene cis-reporter, FoxO element, mRNA; actives raise or lower the signal
In short: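 HepG2, transient MRTU transfection (cis element, endogenous TFs). Dose 24 h. TriZol RNA → oligo(dT) RT → PCR → 6-FAM primer extension → HpaI cut → CE. Gain/loss vs DMSO.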

[8] = ATG_GATA_CIS: Attagene CIS-FACTORIAL HepG2 Assay for human GATA Binding Protein (AID 2282944); conditions: HepG2 GATA cis-element reporter, Attagene multiplex mRNA; actives raise or lower the signal
In short: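 Reporter transcripts from a GATA cis-regulated unit, among multiplexed reporters in transfected HepG2 cells, were measured by RT-PCR with capillary electrophoresis after 24 h dosing. Induction or loss scored relative to DMSO.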

[9] = ATG_GLI_CIS: Attagene CIS-FACTORIAL HepG2 Assay for human Zinc Finger Protein GLI1 (AID 2282945); conditions: HepG2, Attagene cis-factorial reporter mRNA, GLI element; actives raise or lower the signal
In short: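 Bidirectional curve fits relative to DMSO, using reporter mRNA levels from RT-PCR plus capillary electrophoresis. Cells were HepG2 transiently carrying cis-regulated reporter constructs, harvested 24 h after dosing.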

[10] = ATG_ERE_CIS: Attagene CIS-FACTORIAL HepG2 Assay for Estrogen Response Element (ERE) (AID 2282940); conditions: HepG2 ERE cis-reporter, Attagene RNA transcript; actives raise or lower the signal
In short: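 After 24 h compound treatment, RNA from transfected HepG2 cells was reverse-transcribed, reporter cDNA PCR-amplified, FAM-labelled, HpaI-cut and resolved by capillary electrophoresis. ERE-driven cis reporter transcripts reflect endogenous factors; gain or loss scored against DMSO.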

Sequence of Hepatocyte nuclear factor 3-beta (Homo sapiens) (Q9Y261 whole entry, looked up): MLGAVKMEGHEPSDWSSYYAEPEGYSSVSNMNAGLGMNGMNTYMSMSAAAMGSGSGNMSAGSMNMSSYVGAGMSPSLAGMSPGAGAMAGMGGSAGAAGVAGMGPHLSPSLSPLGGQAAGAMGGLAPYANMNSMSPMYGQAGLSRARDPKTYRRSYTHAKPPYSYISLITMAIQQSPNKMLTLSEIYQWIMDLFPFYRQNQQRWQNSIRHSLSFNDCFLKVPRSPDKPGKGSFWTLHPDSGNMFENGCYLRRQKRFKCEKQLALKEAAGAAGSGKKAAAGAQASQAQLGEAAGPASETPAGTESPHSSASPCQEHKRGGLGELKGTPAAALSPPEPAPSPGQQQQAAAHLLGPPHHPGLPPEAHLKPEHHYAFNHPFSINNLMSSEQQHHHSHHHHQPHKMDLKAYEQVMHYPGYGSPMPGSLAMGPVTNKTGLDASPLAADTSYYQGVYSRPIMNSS

| SMILES | outcome [1] | outcome [2] | outcome [3] | outcome [4] | outcome [5] | outcome [6] | outcome [7] | outcome [8] | outcome [9] | outcome [10] | AC50 [1] | AC50 [4] | AC50 [7] | AC50 [8] | AC50 [9] | AC50 [10] | AC50 [3] |
| --- | --- | --- | --- | --- | --- | --- | --- | --- | --- | --- | --- | --- | --- | --- | --- | --- | --- |
| CC(=O)OCC(COC(C)=O)OC(C)=O | inactive | inactive | inactive | inactive | inactive | inactive | inactive | inactive | inactive | – | – | – | – | – | – | – | – |
| CO[C@@H]1COCC[C@@H]1N[C@@H]1CC[C@@](C(=O)N2CCc3ncc(C(F)(F)F)cc3C2)(C(C)C)C1 | inactive | inactive | inactive | inactive | – | inactive | inactive | inactive | inactive | – | – | – | – | – | – | – | – |
| CCCCCCCC(=O)OC | inactive | inactive | inactive | inactive | – | inactive | inactive | inactive | inactive | inactive | – | – | – | – | – | – | – |
| CC(=O)O[C@]1(C(C)=O)CC[C@H]2[C@@H]3C=C(Cl)C4=CC(=O)[C@@H]5C[C@@H]5[C@]4(C)[C@H]3CC[C@@]21C | inactive | inactive | – | inactive | – | inactive | inactive | inactive | inactive | – | 165 µM (active) and 78.6 µM (active) and 50.5 µM (active) | 180 µM (active) | 150 µM (active) and 158 µM (active) and 48.6 µM (active) | 174 µM (active) and 48.9 µM (active) | 100 µM (active) and 145 µM (active) | – | – |
| N[C@@H](Cc1c[nH]c2ccccc12)C(=O)O | inactive | inactive | inactive | inactive | inactive | inactive | inactive | inactive | inactive | – | – | – | – | – | – | – | – |
| NC=O | inactive | inactive | inactive | inactive | – | inactive | inactive | inactive | inactive | – | – | – | – | – | – | – | – |
| CC(=O)O | inactive | inactive | inactive | inactive | – | inactive | inactive | inactive | inactive | – | – | – | – | – | – | – | – |
| CC(N)=O | inactive | inactive | inactive | inactive | – | inactive | inactive | inactive | inactive | – | – | – | – | – | – | – | – |
| CC1(C)C(=O)NC(=O)N1CO | inactive | inactive | inactive | inactive | inactive | inactive | inactive | inactive | inactive | – | – | – | – | – | – | 158 µM (active) | – |
| C=CCc1ccc(OC)c(OC)c1 | inactive | inactive | inactive | inactive | – | inactive | inactive | inactive | inactive | – | – | – | – | – | – | – | – |
| CCCCCCC(CCCCCCCCCCC(=O)OCC(COC(C)=O)OC(C)=O)OC(C)=O (stereo unspecified) | inactive | inactive | inactive | inactive | inactive | inactive | inactive | inactive | inactive | inactive | – | – | – | – | – | – | – |
| CCc1nc(N)nc(N)c1-c1ccc(Cl)cc1 | inactive | inactive | – | inactive | inactive | inactive | inactive | inactive | inactive | inactive | – | – | – | – | – | – | 32.8 µM (active) |
| CC(C)c1cccc(C(C)C)c1 | inactive | inactive | inactive | inactive | inactive | inactive | inactive | inactive | inactive | inactive | – | – | – | – | – | – | – |
| Oc1ccc(O)cc1 | inactive | inactive | inactive | – | inactive | inactive | inactive | inactive | inactive | – | – | – | – | – | – | 35.6 µM (active) | – |
| CCc1cc(C2=C(C(=O)O)N(c3ccccc3C(F)(F)F)S(=O)(=O)c3ccccc32)cc2c1OCO2 | inactive | inactive | inactive | inactive | inactive | inactive | inactive | inactive | inactive | – | – | – | – | – | – | – | – |
| Nc1nc(Cl)nc2c1ncn2[C@H]1C[C@H](O)[C@@H](CO)O1 | – | inactive | inactive | inactive | inactive | inactive | inactive | inactive | inactive | – | 11.4 µM (active) | – | – | – | – | – | – |
| CCN(CC)CCOc1ccc(C(=C(Cl)c2ccccc2)c2ccccc2)cc1 | inactive | inactive | inactive | inactive | inactive | inactive | inactive | inactive | inactive | – | 11.9 µM (active) | – | – | 17.6 µM (active) | 9.35 µM (active) | – | 6.34 µM (active) |
| CC(=O)[C@@]1(O)CC[C@H]2[C@@H]3CCC4=CC(=O)CC[C@]4(C)[C@H]3CC[C@@]21C | inactive | inactive | inactive | inactive | inactive | inactive | inactive | inactive | inactive | – | 4.34 µM (active) and 27 µM (active) and 33.6 µM (active) | – | – | – | – | – | – |
| NC1CCCCC1 | inactive | inactive | inactive | inactive | inactive | inactive | inactive | inactive | inactive | inactive | – | – | – | – | – | – | – |
| CCCCc1nc2cccnc2n1Cc1ccc(-c2ccccc2-c2nnn[nH]2)cc1 | inactive | inactive | inactive | inactive | – | inactive | inactive | inactive | inactive | inactive | – | – | – | – | – | – | – |
| CCCCOC(=O)CCCCC(=O)OCCCC | inactive | inactive | inactive | inactive | – | inactive | inactive | inactive | inactive | – | – | – | – | – | – | – | – |
| O=C1NC(=O)C(c2ccccc2)(c2ccccc2)N1 | inactive | inactive | inactive | inactive | inactive | inactive | inactive | inactive | inactive | – | – | – | – | – | – | – | – |
| CN(C)CCCN1c2ccccc2Sc2ccc(Cl)cc21 | inactive | inactive | – | inactive | inactive | inactive | inactive | inactive | inactive | – | – | – | – | – | – | – | 13.2 µM (active) |
| C=CCCCCCCCCCCCC | inactive | inactive | inactive | inactive | inactive | inactive | inactive | inactive | inactive | – | – | – | – | – | – | – | – |
| CC(C)OC(=O)C(C)(C)Oc1ccc(C(=O)c2ccc(Cl)cc2)cc1 | inactive | inactive | – | inactive | inactive | inactive | inactive | inactive | inactive | – | – | – | – | – | – | 27.7 µM (active) | 38.4 µM (active) |
| CC(=O)OC1CC(C)OC(C)O1 (stereo unspecified) | inactive | inactive | inactive | inactive | inactive | inactive | inactive | inactive | inactive | – | – | – | – | – | – | – | – |
| Cc1cc(Cc2ccc(N)c(C)c2)ccc1N | inactive | inactive | inactive | inactive | inactive | inactive | inactive | inactive | inactive | – | – | – | – | – | – | – | – |
